Consider 16 compounds from PubChem BioAssay (EPA / NIEHS).

“And” between values parts separate entries of the source, which are not always exact repeats. Equal entries are not always repeated. Some structures have more than one record in an assay (separate samples or runs), and their calls can disagree. The source made the active and inactive calls. The calls were made as follows: active = hit-call score of the fitted dose curve at least 0.9, where 1 is the maximum; inactive = score below 0.9.

Read-out in assay [1]: Urokinase-type plasminogen activator receptor (uPAR), PLAUR (gene 5329)
Briefly: BSK_4H_uPAR: BioMAP Diversity Plus: 4H Assay for Urokinase-type plasminogen activator receptor (uPAR) Biomarker Activity (AID 2283030). The conditions noted are these: primary human endothelial cells (HUVEC); actives raise or lower the signal. The gist of the method: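 Endpoint derived via bidirectional curve fitting against DMSO baseline; readout was ELISA detection of uPAR on umbilical vein endothelial cells at 24 h post-treatment, with SRB-stained parallel cultures assessing cytotoxicity.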

Read-out in assay [2]: Vascular endothelial growth factor receptor 2 (Homo sapiens) (UniProt P35968)
Briefly: BSK_4H_VEGFRII: BioMAP Diversity Plus: 4H Assay for Vascular endothelial growth factor receptor 2 (VEGFR2) Biomarker Activity (AID 2283031).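 As to AC50: cell-surface VEGFR2 protein level quantified by ELISA.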 The conditions noted are these: primary human endothelial cells (HUVEC); actives raise or lower the signal. The essentials:
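In this multiplexed HUVEC system, biomarker ELISA was performed after 24 h chemical exposure. Parallel SRB staining (TCA fixation, 560 nm) tracked cytotoxicity; DMSO served as baseline.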

Read-out in assay [3]: Human Leukocyte Antigen - DR isotype (HLADR), HLA-DRA (gene 3122)
In words: BSK_BE3C_HLADR: BioMAP Diversity Plus: BE3C Assay for Human Leukocyte Antigen - DR isotype (HLADR) Biomarker Activity (AID 2283032). As to conditions: primary human bronchial epithelial cells; actives raise or lower the signal. The gist of the method: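 Chemicals are dosed onto BE3C bronchial epithelial cultures of human origin and left 24 h. HLA-DR is then measured by ELISA, and the endpoint is fitted in both directions using DMSO as the activity baseline.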

Read-out in assay [4]: Vascular cell adhesion molecule 1 (VCAM1), VCAM1 (gene 7412)
In words: BSK_4H_VCAM1: BioMAP Diversity Plus: 4H Assay for Vascular cell adhesion molecule 1 (VCAM1) Biomarker Activity (AID 2283033).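 As to outcome: cell-surface VCAM-1 protein measured by ELISA.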 The conditions noted are these: primary human endothelial cells (HUVEC); actives raise or lower the signal. The essentials: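 Chemicals are added to primary human umbilical vein endothelial cells. After 24 h, VCAM-1 levels are measured by ELISA. Values come from bidirectional fitting referenced to DMSO.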

Read-out in assay [5]: Interferon-gamma inducible Protein 10 (IP10), CXCL10 (gene 3627)
In words: BSK_BE3C_IP10: BioMAP Diversity Plus: BE3C Assay for Interferon-gamma inducible Protein 10 (IP10) Biomarker Activity (AID 2283034). As to conditions: primary human bronchial epithelial cells; actives raise or lower the signal. The essentials:
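IP-10 quantified by ELISA serves as the endpoint. Cells: primary human bronchial epithelium, read 24 h after compound addition. Activity is derived by bidirectional fitting with DMSO as negative control.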

Read-out in assay [6]: Monokine induced gamma interferon (MIG), CXCL9 (gene 4283)
Briefly: BSK_BE3C_MIG: BioMAP Diversity Plus: BE3C Assay for Monokine induced gamma interferon (MIG) Biomarker Activity (AID 2283035).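 As to outcome: MIG protein measured by ELISA in BE3C cultures after 24 h of dosing.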 The conditions noted are these: primary human bronchial epithelial cells; actives raise or lower the signal. The gist of the method: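 hu bronchial epithelial 1° cells, 24 h cpd; MIG by ELISA; bidirectional fit, DMSO = baseline.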

Read-out in assay [7]: Transforming growth factor beta 1 (TGFb1), TGFB1 (gene 7040)
Briefly: BSK_BE3C_TGFb1: BioMAP Diversity Plus: BE3C Assay for Transforming growth factor beta 1 (TGFb1) Biomarker Activity (AID 2283036;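 as to outcome: TGF-b1 protein level measured by ELISA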). The conditions noted are these: primary human bronchial epithelial cells; actives raise or lower the signal. The gist of the method:
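Bronchial epithelial primary cells are treated with test chemical, then TGF-b1 is quantified by ELISA after 24 hours. Values derive from bidirectional fitting against DMSO, with cytotoxicity checked by SRB staining in parallel cultures.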

Read-out in assay [8]: urokinase plasminogen activator (uPA), PLAU (gene 5328)
Briefly: BSK_BE3C_uPA: BioMAP Diversity Plus: BE3C Assay for urokinase plasminogen activator (uPA) Biomarker Activity (AID 2283038).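 As to outcome: uPA protein level quantified by ELISA in cell cultures; uPA read one day after compound addition.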 The conditions noted are these: primary human bronchial epithelial cells; actives raise or lower the signal. The gist of the method: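 Using confluent primary human lung bronchial epithelial cultures, we dosed chemicals, waited 24 h, then ran a uPA ELISA, fitting bidirectionally against DMSO.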

Read-out in assay [9]: Urokinase-type plasminogen activator receptor (uPAR), PLAUR (gene 5329)
Briefly: BSK_BE3C_uPAR: BioMAP Diversity Plus: BE3C Assay for Urokinase-type plasminogen activator receptor (uPAR) Biomarker Activity (AID 2283039).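 As to outcome: uPAR protein level measured by ELISA on the cells; cells exposed to compound for one day before measurement.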 As to conditions: primary human bronchial epithelial cells; actives raise or lower the signal. The essentials: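 Steps: dose human primary bronchial epithelial cells, incubate 24 h, measure uPAR by ELISA, then fit gain- or loss-of-signal response bidirectionally relative to DMSO.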

Read-out in assay [10]: Plasminogen activator inhibitor-1 (PAI1), SERPINE1 (gene 5054)
In words: BSK_BE3C_PAI1: BioMAP Diversity Plus: BE3C Assay for Plasminogen activator inhibitor-1 (PAI1) Biomarker Activity (AID 2283037). As to conditions: primary human bronchial epithelial cells; actives raise or lower the signal. The essentials: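 Values derive from bidirectional fitting against DMSO baseline of PAI-1 levels, measured by ELISA in human bronchial epithelial cells 24 h after compound addition.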

On to `O=C=NCc1cccc(CN=C=O)c1`, for which the outcome in [1], in assay [2], in [3], in [4], in assay [5] and in assay [6] was inactive. Moreover, the result in assay [7], in assay [8] and in [9] was inactive.
On to `Cc1cnccn1`, for which the outcome in assay [1], in [2], in assay [3], in assay [4], in assay [5] and in [6] was inactive. For the same compound, the outcome in assay [7], in [8] and in [9] was inactive.
As for `CCOC(=O)CC(=O)C(F)(F)C(F)(F)F`, in [1], the concentration at half-maximal activity (AC50) was 15.1 µM (active). Moreover, the result in assay [1], in assay [2], in assay [3], in assay [4], in assay [5] and in [6] was inactive. In addition, the outcome in assay [10], in assay [8] and in [9] was inactive.
With `CCN(CC)c1ccc2c(c1)Oc1cc(N(CC)CC)ccc1C21OC(=O)c2ccccc21`, the outcome in assay [1], in assay [2], in assay [3], in [4], in [6] and in assay [7] was inactive. Besides, the result in [10], in assay [8] and in [9] was inactive. In addition, the AC50 in [5] was 1.98 µM (active).
As for `CC1=CC2C3C=CC(C3)C2C1C` (configuration not stated), the result in [1], in [2], in assay [3], in [4], in assay [5] and in assay [6] was inactive. For the same compound, the result in assay [7], in assay [10], in assay [8] and in assay [9] was inactive.
Consider `CNS(=O)(=O)C(F)(F)C(F)(F)C(F)(F)C(F)(F)C(F)(F)C(F)(F)C(F)(F)C(F)(F)F`, for which the result in assay [1], in assay [2], in assay [3], in assay [4], in [5] and in [6] was inactive. In addition, the outcome in [8] and in assay [9] was inactive. Also, the AC50 in assay [5] is 13.3 µM (active).
Regarding `CCN(CC)c1ccc(N=Nc2ccccc2)cc1`, the result in assay [1], in assay [3], in [6], in [8] and in assay [9] was inactive. Also, the half-maximal activity concentration (AC50) is 20 µM (active) in assay [2], 16.9 µM (active) in assay [4], 10.2 µM (active) in [5] and 20 µM (active) in assay [7].
Turning to `O=C(c1ccccc1)c1ccc(O)cc1O`, the outcome in assay [1], in assay [2], in [3], in assay [4], in [5] and in assay [6] was inactive. Besides, the outcome in assay [7], in assay [8] and in assay [9] was inactive.
Regarding `O=C(O)CCC(F)(F)C(F)(F)C(F)(F)C(F)(F)C(F)(F)C(F)(F)C(F)(F)F`, the result in assay [1], in [2], in assay [4], in [5], in assay [6] and in [8] was inactive. Besides, in assay [9], the result was inactive. Moreover, the AC50 was 2.48 µM (active) and 3.33 µM (active) in assay [3]; 2.32 µM (active) in assay [5].
`C[Si](Cl)(Cl)CCC(F)(F)C(F)(F)C(F)(F)C(F)(F)C(F)(F)C(F)(F)F`: the AC50 in assay [1] is 0.0248 µM (active). The outcome in assay [1], in [2], in [3], in [4], in assay [5] and in [6] was inactive. The result in assay [10], in assay [8] and in assay [9] was inactive.
Turning to `CC(C)(C)c1cc(CCC(=O)NCCCCCCNC(=O)CCc2cc(C(C)(C)C)c(O)c(C(C)(C)C)c2)cc(C(C)(C)C)c1O`, the outcome in assay [1], in [2], in assay [3], in assay [4], in assay [6] and in assay [7] was inactive. The result in assay [8] and in assay [9] was inactive. In addition, the AC50 in assay [5] was 0.121 µM (active).
Take `O=S(=O)(Cl)C(F)(F)C(F)(F)C(F)(F)C(F)(F)C(F)(F)C(F)(F)C(F)(F)C(F)(F)F`: the half-maximal activity concentration (AC50) is 12.1 µM (active) in assay [1]; 44.8 µM (active) and 46.8 µM (active) in assay [3]; 40.2 µM (active) and 37 µM (active) in assay [5]; 55.8 µM (active) and 53.6 µM (active) in assay [6]; 45.8 µM (active) and 47.4 µM (active) in [10]; 55.2 µM (active) in assay [8]. For the same compound, the AC50 in assay [9] was 51.7 µM (active) and 51.6 µM (active). Moreover, the result in [1], in [2], in assay [4] and in assay [8] was inactive.
On to `O=C1c2c(O)ccc(Nc3ccc(CCO)cc3)c2C(=O)c2c([N+](=O)[O-])ccc(O)c21`, for which the AC50 in [1] is 31.1 µM (active); in assay [2] it was 34.8 µM (active); in assay [3] it was 3.43 µM (active); in assay [4], 26.6 µM (active); in [5], 20 µM (active); in [6], 20 µM (active). For the same compound, the result in assay [7], in assay [10], in assay [8] and in assay [9] was inactive.
Turning to `Cc1ccc(S(=O)(=O)C(I)I)cc1`, the AC50 was 2.2 µM (active) in assay [1]; 1.87 µM (active) in assay [2]; 7 µM (active) in assay [3]; 2.19 µM (active) in assay [4]; 6.58 µM (active) in assay [5]; 11 µM (active) in [6]. The half-maximal activity concentration (AC50) in assay [7] is 7.3 µM (active); in assay [10], 5.39 µM (active); in assay [8] it was 6.62 µM (active); in [9], 6.81 µM (active).
With `NCC(F)(F)C(F)(F)C(F)(F)C(F)(F)C(F)(F)C(F)(F)F`, the result in [1], in [2], in assay [3], in assay [4], in assay [5] and in [6] was inactive. The result in assay [10], in [8] and in [9] was inactive.
Take `Cc1cc(C)c(O)c(C(C)(C)C)c1`: the concentration at half-maximal activity (AC50) in assay [1] is 37.7 µM (active); in assay [3], 29.5 µM (active); in assay [4] it was 30.4 µM (active); in [5], 31 µM (active); in assay [6], 36 µM (active); in assay [7], 29.8 µM (active). Moreover, the half-maximal activity concentration (AC50) in assay [8] was 28.7 µM (active); in [9], 28.2 µM (active). Also, the outcome in assay [2] was inactive.
